PubChem BioAssay AID799 (SRMLSC, 2007)
Among all 140,000 compounds or so, about 840 (0.6%) were called active. Shown is part of a subset that was picked to be rich in actives. Values without a mark were called inactive.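 How the source made its calls: active means viability gain under doxorubicin at or above a set limit, the compound median plus 3 SD (cut at about 4.7% in these data); inactive means the rest.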

Assay: H69AR viability gain despite doxorubicin, primary screen, MRP-1 activator project, H69AR cells, CellTiter-Glo (AID 799);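 further: MRP-1 overexpressing cells given doxorubicin 25 µM after compound pretreatment; 18-22 h compound pretreatment then 72 h with doxorubicin before readout; 0% = doxorubicin-only wells and 100% = vehicle-treated cells without doxorubicin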
Settings: viability rescue, at 10 µM, stronger effect = higher value

**Q.** For COc1cc2c(cc1/C=C1/NC(=O)N(c3ccccc3)C1=O)OCO2, which viability increase is on record?
**A.** 0.58%

**Q.** With Cc1ccc(C(c2sc3nc(C)nn3c2O)N2CCN(c3ccc(F)cc3)CC2)cc1 (stereo not drawn) as the molecule, how does the viability increase read?
**A.** -2.22%

**Q.** With CCCc1ccc(-c2c(C)sc(NC(=O)c3ccnn3C)c2C#N)cc1 as the molecule, how does the viability increase read?
**A.** -1.28%

**Q.** Which viability increase does the source give for CCc1nnc(NC(=O)C2CCCN2S(=O)(=O)c2ccccc2)s1 (stereo not drawn) here?
**A.** 12.4% (active)

**Q.** Which viability increase does the source give for O=C(CSCc1ccc(Cl)cc1)N1CCCCC1 here?
**A.** 0.74%

**Q.** With COc1ccc([N+](=O)[O-])cc1NC(=O)CCc1ccccc1 as the molecule, how does the viability increase read?
**A.** -1.62%

**Q.** With COc1ccc(NS(=O)(=O)c2ccc(NC(=O)C(C)(C(F)(F)F)C(F)(F)F)cc2)nn1 as the molecule, how does the viability increase read?
**A.** -0.72%

**Q.** Which viability increase does the source give for COc1cccc(/C=N/NC(=O)c2[nH]nc3c2CCc2ccccc2-3)c1O here?
**A.** -0.29%

**Q.** For OC(COc1ccc2c(c1)CCC2)CN1CCN(c2cccc(Cl)c2)CC1 (stereo not drawn), which viability increase is on record?
**A.** -3.05%

**Q.** Which viability increase does the source give for CC(C)(C)c1ccc(C(=O)NCc2nnc(SCC(=O)N3CCCc4ccccc43)n2-c2ccccc2)cc1 here?
**A.** -0.43%

**Q.** For O=C(COC(=O)Cc1ccc(F)cc1)Nc1cc(S(=O)(=O)N2CCOCC2)ccc1N1CCCC1, which viability increase is on record?
**A.** 0.15%

**Q.** For COc1cc(C2C(N3C(=O)c4ccccc4C3=O)C(=O)N2c2ccc(C)c(C)c2)cc(OC)c1OC (stereo not drawn), which viability increase is on record?
**A.** -3.6%

**Q.** Which viability increase does the source give for CC1(C)CC(=O)C2=C(C1)N=C1SCCC(=O)N1C2c1ccc(C(F)(F)F)cc1 (stereo not drawn) here?
**A.** 9.27% (active)

**Q.** Which viability increase does the source give for Cc1ccc(C(=O)/C=C/Nc2ccc(S(=O)(=O)Nc3onc(C)c3C)cc2)cc1 here?
**A.** -1.44%

**Q.** Which viability increase does the source give for CC1CCc2sc(C(=O)N/N=C/C3CCCCC3)cc2C1 (stereo not drawn) here?
**A.** -1.48%

**Q.** With CCn1cc(/C=C2/SC(=S)NC2=O)c(C)n1 as the molecule, how does the viability increase read?
**A.** -3.74%

**Q.** Which viability increase does the source give for Cc1cccc2cc(CN(C(=O)c3cccs3)c3ccccc3)c(=O)[nH]c12 here?
**A.** -0.07%

**Q.** For Cc1[nH]c2ccccc2c1/C=N\NC(=O)Cn1nnc(-c2ccccc2)n1, which viability increase is on record?
**A.** 3.22%

**Q.** With COC(=O)N/N=C/c1ccc(-c2ccc(Cl)c(Cl)c2)o1 as the molecule, how does the viability increase read?
**A.** 9.18% (active)

**Q.** Which viability increase does the source give for CC(C)(C)C1CCC(OC(=O)CCC(=O)Nc2ccccc2)CC1 (stereo not drawn) here?
**A.** 3.57%

**Q.** Which viability increase does the source give for O=C(NCc1ccco1)C1CCCN(S(=O)(=O)c2cnc[nH]2)C1 (stereo not drawn) here?
**A.** -1.18%

**Q.** With c1ccc2c(CSCc3nc4ccccc4[nH]3)cccc2c1 as the molecule, how does the viability increase read?
**A.** -0.17%

**Q.** With CC(C)(C)NC(=O)COC(=O)c1cc(Br)ccc1Cl as the molecule, how does the viability increase read?
**A.** 1.61%

**Q.** Which viability increase does the source give for COc1ccc(N2CCN(Cc3cc(=O)oc4ccc5ccccc5c34)CC2)cc1 here?
**A.** -1.38%

**Q.** Which viability increase does the source give for Cc1[nH]n(-c2ccccc2)c(=O)c1/C=N/NC(=O)c1ccoc1C here?
**A.** -1.54%

**Q.** For COc1ccc(N2C(=O)C(CC(=O)Nc3ccc(F)cc3)N(CCc3cccs3)C2=O)cc1 (stereo not drawn), which viability increase is on record?
**A.** 5.39% (active)

**Q.** For Cc1ccc(NC(=S)NCc2ccccc2Cl)c(C)c1, which viability increase is on record?
**A.** -3.43%

**Q.** For COc1cc2c(cc1NC(=O)COC(=O)/C=C/c1ccccc1)oc1ccccc12, which viability increase is on record?
**A.** -4.74%

**Q.** For Cc1ccc(C2=N/C(=C\c3ccc(OS(=O)(=O)c4ccc(C)cc4)cc3)C(=O)O2)cc1, which viability increase is on record?
**A.** -1.26%

**Q.** With O=C(NCCNc1ccc([N+](=O)[O-])cc1)c1cccc2c(Br)cccc12 as the molecule, how does the viability increase read?
**A.** 1.47%

**Q.** For Cc1ccc(S(=O)(=O)N(Cc2ccc(Cl)cc2)c2ccccc2C(=O)NCc2cccnc2)cc1, which viability increase is on record?
**A.** -2.38%

**Q.** With CCN(C(=O)COC(=O)c1c(NC(C)=O)sc(C)c1C)C1CCS(=O)(=O)C1 (stereo not drawn) as the molecule, how does the viability increase read?
**A.** -2.05%

**Q.** For COc1ccc(-c2nn(-c3ccccc3)cc2C(=O)Nc2nc(CC(C)=O)ns2)cc1, which viability increase is on record?
**A.** 6.77% (active)

**Q.** For Oc1c(C(c2cccs2)N2CCN(c3ccc(F)cc3)CC2)sc2ncnn12 (stereo not drawn), which viability increase is on record?
**A.** 10.6% (active)

**Q.** For CCOc1ccc(Nc2nc(Cl)nc(N3CCN(c4ccc(OC)cc4)CC3)n2)cc1, which viability increase is on record?
**A.** 1.19%

**Q.** Which viability increase does the source give for CCc1nccn1S(=O)(=O)c1cccc([N+](=O)[O-])c1 here?
**A.** 1.01%

**Q.** With CC(=O)NC1C(OCc2ccccc2)OC(COC(C)=O)C(OC(C)=O)C1OC(C)=O (stereo not drawn) as the molecule, how does the viability increase read?
**A.** -1.54%

**Q.** With CNC(=O)NC(=O)C(OC(=O)c1cccc(S(=O)(=O)N2CCCCC2)c1)c1ccccc1 (stereo not drawn) as the molecule, how does the viability increase read?
**A.** -2.3%

**Q.** With COc1ccc(C2CC(c3cccs3)=NN2C(=O)COC(=O)c2cc3ccccc3cc2O)cc1OC (stereo not drawn) as the molecule, how does the viability increase read?
**A.** -0.45%

**Q.** With CCc1nnc(NS(=O)(=O)c2ccc(NS(=O)(=O)c3ccccc3)cc2)s1 as the molecule, how does the viability increase read?
**A.** -0.5%

**Q.** For C/C(=N/NC(=O)CSc1ccccn1)c1ccc([N+](=O)[O-])cc1, which viability increase is on record?
**A.** 5.38% (active)

**Q.** For COc1ccc(C(=O)ON=C2c3ccccc3-c3ccccc32)cc1OC, which viability increase is on record?
**A.** -0.45%

**Q.** For Cc1cccc2cc(CN(Cc3cccs3)C(c3nnnn3C3CCCC3)C(C)C)c(=O)[nH]c12 (stereo not drawn), which viability increase is on record?
**A.** -3.53%

**Q.** For Cc1cccc(CC(=O)N2CCN=C2SCc2ccc([N+](=O)[O-])cc2)c1, which viability increase is on record?
**A.** -3.9%

**Q.** For O=C(/C=C/c1ccccc1)Nc1nnc(SCC(=O)c2ccc3ccccc3c2)s1, which viability increase is on record?
**A.** -5.32%

**Q.** Which viability increase does the source give for Cc1cc(NS(=O)(=O)c2ccc(NC(=S)NC(=O)c3ccc(F)cc3Cl)cc2)no1 here?
**A.** -2%

**Q.** For Cc1ccc(S(=O)(=O)Nc2ccc3ncccc3c2)cc1, which viability increase is on record?
**A.** 5.23% (active)

**Q.** Which viability increase does the source give for COc1cc(NC(=S)NCCSc2ccc(C)cc2)cc(OC)c1 here?
**A.** -3.24%
